HT1080 IDH1KD tx = toxicity to HT-1080 IDH1 knockdown cells (counter line). Potency, µM (top dose mostly 46.1 µM), hits mostly cytotoxic. AID 686971. HT-1080 IDH1 knockdown viability, ATP luminescence, 48 h. 360,000 compounds, 2% hits
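IDH1KD HT-1080 cells, 750/well, RPMI + 5% FBS; compound pinned after 2 h settling; 48 h, 37 °C; CellTiter-Glo luminescence; % activity normalised to DMSO and no-cell wells; curves fitted, classed by r2 and efficacy.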
KB-V1 MDR tox = kills drug-selected multidrug resistant KB-V1 cells | KB-V1 MDR cells viability, CellTiter-Glo, 72 h | Potency, µM (top dose mostly 46.1 µM), hits mostly cytotoxic | 400,000 compounds, 3.4% hits; note: nearly all actives have a fitted effect of over 60% in size
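qHTS viability screen in drug-selected KB-V1 MDR cells: 72 h compound treatment at 37 degrees C, ATP luminescence end point.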
TDP1 cell noCPT = qHTS for Inhibitors of human tyrosyl-DNA phosphodiesterase 1 (TDP1): qHTS in cells in absence of CPT. DT40 Tdp1-/- hTDP1 cells, no CPT, ATP luminescence, 48 h. Potency, µM (doses to about 46.2 µM), most hits filed as inhibitors. 420,000 compounds, 15% hits. AID 686978, 2013; note: nearly all actives have a fitted effect of over 55% in size
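Stably hTDP1-transfected Tdp1-null chicken DT40 cells were treated with library compounds minus camptothecin and grown for at least 48 hr at 37 °C, after which cellular ATP was quantified by luminescence.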
HT1080-NT tox = kills 2HG-producing HT-1080-NT fibrosarcoma cells; HT-1080-NT fibrosarcoma viability, CellTiter-Glo ATP luminescence, 48 h; Potency, µM (highest dose often 46.1 µM), actives largely listed as cytotoxic; 360,000 compounds, 1.6% hits; AID 686970;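 note: NT is the 2HG producing partner of a matched IDH1 knockdown line; nearly all actives have a fitted effect of over 55% in size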
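Fibrosarcoma NT cells, 750 per well in 5% FBS RPMI, were exposed to compound for 48 hours. Viability: CellTiter-Glo luminescence.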
KB-3-1 tox = KB-3-1 parental cell cytotoxicity; KB-3-1 viability, CellTiter-Glo ATP luminescence, 72 h; Potency, µM (titrated, usually from 46.1 µM), usual class: cytotoxic; 400,000 compounds, 1.4% hits; AID 1347075; note: nearly all actives have a fitted effect of over 60% in size
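Luminescent ATP read-out (CellTiter-Glo) measures survival of drug-naive KB-3-1 cells after 72 h compound exposure at 37 °C. Titration series was screened from lowest to highest concentration, with DMSO vehicle plates as background controls.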
TDP1 cell CPT = growth inhibition of DT40 Tdp1-/-;hTDP1 cells with camptothecin (screen for TDP1 inhibitors). chicken DT40 Tdp1-/-;hTDP1 cells + 20 nM CPT, ATP luminescence, 48 h. Potency, µM (highest dose often 46.2 µM), hits mostly inhibitors. 420,000 compounds, 12% hits. AID 686979; note: nearly all actives have a fitted effect of over 55% in size
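Cell growth measured by CellTiter-Glo luminescence after a minimum 48 h, 37 C compound exposure with 20 nM CPT in Tdp1-knockout DT40 cells stably expressing hTDP1, seeded 400/well; qHTS titration format.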
Each line names hits and unclear results; the compound was inactive in the other large screens. A selection: hits, their analogues and other compounds. The true share with any hit is near 19%. Calls come from the whole dose curve; as a rule, active = well fitted curve in the direction sought with a large enough effect; inconclusive = small, poorly fitted or top-dose-only effect, or another doubt; inactive = no such curve, though single readings can be large; an effect the other way counts as inactive or inconclusive.

C/C(=N/Nc1nc(C)c(C)s1)c1cccc([N+](=O)[O-])c1	TDP1 cell noCPT 23µM, TDP1 cell CPT 15µM
Cc1cccc(N(C)C(=O)Cn2c(=O)oc3cc(S(=O)(=O)N4CCCCC4)ccc32)c1	none (no result: HT1080 IDH1KD tx, HT1080-NT tox)
COc1cc(OC)cc(C(=O)NC(=S)N(Cc2ccccc2)C(C)C)c1	KB-V1 MDR tox inconclusive, TDP1 cell noCPT inconclusive, KB-3-1 tox inconclusive, TDP1 cell CPT inconclusive
CC(C)(c1ccccc1)c1ccc(OCC(O)CN2CCCC2)cc1 (centres undefined)	HT1080 IDH1KD tx inconclusive, TDP1 cell noCPT inconclusive, HT1080-NT tox inconclusive, KB-3-1 tox inconclusive, TDP1 cell CPT inconclusive
CCOc1cc2[nH]c(=S)n(CCN3CCCCC3CC)c(=O)c2cc1OCC (centres undefined)	KB-V1 MDR tox inconclusive, TDP1 cell noCPT 16µM, TDP1 cell CPT inconclusive
Cc1cc2nc(C3CCCCC3)c(Cc3ccccc3)n2c(C)c1Br	TDP1 cell noCPT 23µM, TDP1 cell CPT inconclusive
O=C1CCCc2c1cc(-c1ccccc1)n2-c1ccccc1	HT1080 IDH1KD tx inconclusive, KB-V1 MDR tox 11.6µM, TDP1 cell noCPT inconclusive, HT1080-NT tox inconclusive, KB-3-1 tox 16.4µM
Cc1cc(C)cc(C(O)c2ncc(-c3ccccc3F)[nH]2)c1 (centres undefined)	TDP1 cell noCPT inconclusive, TDP1 cell CPT inconclusive
COc1ccccc1-c1csc(C(C)(O)c2ccccc2)n1 (centres undefined)	TDP1 cell noCPT inconclusive, TDP1 cell CPT 14.6µM
Cc1cccc(C(=O)N2CCOc3ccc(CN(C)Cc4cc(C5CC5)n[nH]4)cc3C2)n1	none (no result: HT1080 IDH1KD tx, KB-V1 MDR tox, HT1080-NT tox, KB-3-1 tox)
CN(Cc1ccccc1)C(=O)C1CCC(CNS(=O)(=O)c2cccc3cccnc23)CC1 (centres undefined)	KB-V1 MDR tox 9.2µM, TDP1 cell noCPT inconclusive, TDP1 cell CPT inconclusive
COc1ccccc1N1CCN(C(=O)c2oc3ccccc3c2N)CC1	TDP1 cell noCPT inconclusive, TDP1 cell CPT inconclusive (no result: HT1080 IDH1KD tx, HT1080-NT tox)
COc1ccccc1NC(=O)N(Cc1ccco1)Cc1cc2cc(C)cc(C)c2[nH]c1=O	HT1080 IDH1KD tx inconclusive, KB-V1 MDR tox 18.4µM, TDP1 cell noCPT 14.6µM, HT1080-NT tox inconclusive, KB-3-1 tox inconclusive, TDP1 cell CPT 20.6µM
Cc1ccc(Cc2c(-c3ccco3)nc3ccc(C)cn23)cc1	TDP1 cell noCPT 13µM, TDP1 cell CPT 16µM
Cc1ccc(CNc2nc(C)c(-c3ccn(CCN4CCOCC4)n3)s2)o1	none (no result: HT1080 IDH1KD tx, KB-V1 MDR tox, HT1080-NT tox, KB-3-1 tox)
Nc1cccc[n+]1C(c1ccnc2ccccc12)[n+]1ccccc1N	TDP1 cell noCPT 1µM, TDP1 cell CPT 1.12µM (no result: HT1080 IDH1KD tx, HT1080-NT tox)
Cc1cccc(/C=N/NC(=O)c2c(-c3ccccc3)noc2C)c1O	HT1080 IDH1KD tx inconclusive, TDP1 cell noCPT 2.9µM, HT1080-NT tox inconclusive, KB-3-1 tox inconclusive, TDP1 cell CPT 18µM
C=C1CC[C@@H]2O[C@@]2(C)CC[C@H]2[C@H]1CC2(C)C	none (no result: HT1080 IDH1KD tx, KB-V1 MDR tox, HT1080-NT tox, KB-3-1 tox)
COc1ccc2[nH]c(=O)c(CN(C)C(=O)c3ccncc3)cc2c1	none
C=C(C)C1CC=C(C)/C(=N/NC(=O)c2ccc(NC(=O)CCC)cc2)C1 (centres undefined)	none
CC(=O)NCCCNC(=S)NCCCN(Cc1ccc(Cl)cc1)c1ccc(Br)cn1	TDP1 cell noCPT inconclusive, TDP1 cell CPT inconclusive (no result: HT1080 IDH1KD tx, HT1080-NT tox)
Cc1ccc(S(=O)(=O)N2CCCN(S(=O)(=O)c3ccc4ccccc4c3)CC2)cc1	KB-V1 MDR tox 8.2µM, TDP1 cell noCPT inconclusive, TDP1 cell CPT 8.2µM
O=C(C1CC1)N1CCN(c2ccc([N+](=O)[O-])cc2-n2cccc2)CC1	TDP1 cell noCPT 13µM, TDP1 cell CPT 11.6µM
COc1ccc(NC(=O)c2nnn(Cc3nc(-c4cc(OC)c(OC)c(OC)c4)oc3C)c2C)cc1	KB-V1 MDR tox inconclusive (no result: HT1080 IDH1KD tx, HT1080-NT tox)
O=C(C[C@@H]1C/C=C/CC[C@H](Cc2ccc(F)cc2)C(=O)OC[C@@H](Cc2ccccc2)NC1=O)N[C@H](CO)Cc1ccccc1	HT1080 IDH1KD tx inconclusive, TDP1 cell noCPT inconclusive, HT1080-NT tox inconclusive, KB-3-1 tox inconclusive, TDP1 cell CPT inconclusive
O=C(CNC(=O)c1cc2c(n(-c3ccccc3)c1=O)CCCC2=O)c1ccccc1	none (no result: KB-V1 MDR tox, KB-3-1 tox)
Cc1cc2oc(=O)cc(CN3CCCCCCC3)c2cc1Cl	TDP1 cell noCPT inconclusive, TDP1 cell CPT inconclusive
